Among the data in PubChem BioAssay (EPA / NIEHS) are outcome and AC50 values, retold here.

One may read the AC50 as the concentration at which the activity in the assay is half-maximal.

Results filed as inconclusive are left out. Activity calls are given as the source filed them. How the source made its calls: active means hit-call score of the fitted dose curve at least 0.9, where 1 is the maximum; inconclusive means response in the unintended direction; inactive means score below 0.9.

Read-out in the experiment: sulfotransferase (SULT2A), SULT2A1 (gene 6822)
Nature of the experiment: CLD_SULT2A_48hr: CellzDirect (CLD) Gene Expression Assay for sulfotransferase (SULT2A) at 48 hours (AID 2283710).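 Further: hits raise SULT2A1 transcript above the 0.2% DMSO vehicle baseline.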 Here is the method: CLD_48hr is a cell-based, multiplexed-readout assay that uses hepatocyte, a human liver primary cell, with measurements taken at 48 hours after chemical dosing in a 96-well plate.CLD_SULT2A_48hr is one of 16 assay component(s) measured or calculated from the CLD_48hr assay. It is designed to make measurements of mRNA induction, a form of inducible reporter, as detected with chemiluminescence signals by Quantitative Nuclease Protection Assay (qNPA) technology.Data from the assay component CLD_SULT2A_48hr was analyzed at the endpoint, CLD_SULT2A_48hr, in the positive analysis fitting direction relative to DMSO as the negative control and baseline of activity. Using a type of inducible reporter, gain-of-signal activity can be used to understand changes in the reporter gene as they relate to the gene SULT2A1. Furthermore, this assay endpoint can be referred to as a primary readout. To generalize the intended target to other relatable targets, this assay endpoint is annotated to the transferase intended target family, where subfamily is sulfotransferase.
Human hepatocyte cultures were treated daily for two consecutive days with fresh dosing solutions containing appropriate concentrations of the 320 ToxCast chemicals (chemical identities were blinded to CellzDirect and other ToxCast collaborators), vehicle control (0.2% DMSO), and positive control inducers as summarized in Table 1. Due to the large number of treatment groups and chemicals examined, the ToxCast chemicals were divided into two groups (spanning two independent cultures of hepatocytes from separate donor preparations (Hu778: ToxCast plates 1 and 2; Hu776: ToxCast plates 3 and 4). Each preparation of human hepatocyte cultures was treated with respective vehicle control, medium only control, set of six positive controls/reference chemicals for the five hepatic receptor pathways, and a subset of eight of the ToxCast chemicals (indoxacarb, pyrithiobac-sodium, norflurazon, cyhalofop-butyl, methomyl, thiram, acetochlor, and propiconazole). These replicate data, coupled with internal replicates designed within the blinded ToxCast chemical library, provided additional data to evaluate interindividual differences between hepatocyte preparations and their potential impact on chemical profiles.Cell morphology and integrity were evaluated using phase-contrast microscopy as an indicator of hepatocyte cell health (Tyson & Green, 1987). Cultures for each treatment group (i.e., media, vehicle [0.2% DMSO], positive control inducers [multiple concentrations], and the ToxCast chemicals [multiple concentrations]) were observed and cell morphology was assessed relative to vehicle control cultures at each harvest time point (0, 6, 24, or 48 h). […] Images were evaluated at the conclusion of the study to assess changes in cell integrity and account for the effects of chemical exposure on uncharacteristic changes in concentration-dependent gene expression profiles. The results from these determinations of apparent cytotoxicity were annotated (yes/no) alongside the corresponding qNPA data for reference.At the conclusion of each treatment period, hepatocyte cultures (96-well) were washed with 1 volume of HBSS, lysed by addition of 25 ul ArrayPlate lysis buffer (HTG, Tucson, AZ), and 70 ul/well of Denaturation Oil, denatured by incubation at 95C for 10 min, and frozen at approximately -70C until analysis by nuclease protection assay (qNPA) (Roberts et al., 2007). For qNPA analysis, cell lysates were thawed at 50C for approximately 30 min, qNPA probes were added, and samples were incubated at 95C for 10 min to begin the detection process by denaturing the target RNA, dissociating the duplexes and secondary structure hybridization. At the conclusion of the hybridization period, S1 nuclease reagent was added to each sample to digest all nonprotected nucleotides at 50C for 60-90 min. […]
With `Fc1ccc(Oc2ccnc3cc(Cl)cc(Cl)c23)cc1`, the result was inactive.
Still for that read-out and setting: in the case of `CCCC1COC(Cn2cncn2)(c2ccc(Cl)cc2Cl)O1` (stereo not given) it was “inactive”; in that of `COC(=O)C=C(C)OP(=O)(OC)OC`, “inactive”; in that of `COC(=O)c1ccccc1C(=O)OC`, “inactive”.
For the compound `O=C(Nc1ccccc1)Nc1ccnc(Cl)c1`, the call was inactive.
On to `COc1nc(NC(C)C)nc(NC(C)C)n1`, for which the compound was called inactive.
The same measure, in the same setting: in the case of `CCNc1nc(Cl)nc(NCC)n1` it was “inactive”.
Still for that read-out and setting: in the case of `N#Cc1nn(-c2c(Cl)cc(C(F)(F)F)cc2Cl)c(N)c1S(=O)C(F)(F)F` (stereo not given) it was “inactive”.
The same measure, in the same setting: in the case of `O=C(O)c1nc(Cl)ccc1Cl` it was “inactive”; in that of `CC1COC(Cn2cncn2)(c2ccc(Oc3ccc(Cl)cc3)cc2Cl)O1` (stereo not given), “inactive”.
As for `CC(C)(C)c1ccc(CSc2cnn(C(C)(C)C)c(=O)c2Cl)cc1`, the result was inactive.
Turning to `C=CCC1=C(C)[C@@H](OC(=O)[C@@H]2[C@@H](C=C(C)C)C2(C)C)CC1=O`, the compound was classed as inactive.
On the same count and under the same terms, in the case of `COC(=O)C(C)Oc1ccc(Oc2ccc(Cl)cc2Cl)cc1` (stereo not given) it was “inactive”; in that of `COc1cnc(OC)n2nc(NS(=O)(=O)c3c(OCC(F)F)cccc3C(F)(F)F)nc12`, “inactive”; in that of `COP(N)(=O)SC` (stereo not given), “inactive”.
In the case of `CC(Oc1ccc(Cl)cc1Cl)C(=O)O` (stereo not given), the compound was called inactive.
For the compound `CCCCC(CC)COC(=O)c1ccccc1C(=O)OCC(CC)CCCC` (stereo not given), the compound was classed as inactive.
For the compound `CCON=C(CC)C1=C(O)CC(c2c(C)cc(C)cc2C)CC1=O` (stereo not given), the result was inactive.
The same measure, in the same setting: in the case of `C=CC1(C)OC(=O)N(c2cc(Cl)cc(Cl)c2)C1=O` (stereo not given) it was “inactive”.
On the same count and under the same terms, in the case of `N#Cc1cc(Br)c(O)c(Br)c1` it was “inactive”; in that of `CS/C(C)=N/OC(=O)N(C)SN(C)C(=O)O/N=C(\C)SC`, “inactive”.
For `CCCN(CCC)c1c([N+](=O)[O-])cc(S(N)(=O)=O)cc1[N+](=O)[O-]`, the AC50 was 6.29 µM (active).
For the compound `CCOP(=S)(OCC)SCn1c(=O)oc2cc(Cl)ccc21`, the compound was classed as inactive.
Regarding `CCc1nn(C)c(C(=O)NCc2ccc(C(C)(C)C)cc2)c1Cl`, the half-maximal activity concentration (AC50) is 20 µM (active).
In the case of `CCOC(=O)C(Cl)Cc1cc(-n2nc(C)n(C(F)F)c2=O)c(F)cc1Cl` (stereo not given), the compound was called inactive.
Still for that read-out and setting: in the case of `CC(C)C1(C)N=C(c2nc3ccccc3cc2C(=O)O)NC1=O` (stereo not given) it was “inactive”.
Same read-out and setting: in the case of `Oc1ccccc1-c1ccccc1` it was “inactive”.
In the case of `C=CCC1=C(C)C(OC(=O)C2C(C=C(C)C)C2(C)C)CC1=O` (stereo not given), the compound was classed as inactive.
Still for that read-out and setting: in the case of `C#CCOS(=O)OC1CCCCC1Oc1ccc(C(C)(C)C)cc1` (stereo not given) it was “inactive”; in that of `CON(C)C(=O)Nc1ccc(Cl)c(Cl)c1`, “inactive”; in that of `COc1ccc(C(c2ccc(OC)cc2)C(Cl)(Cl)Cl)cc1`, “inactive”.
For the compound `N#CC(CCc1ccc(Cl)cc1)(Cn1cncn1)c1ccccc1` (stereo not given), the AC50 is 20 µM (active).
As to `CCOc1cc(Oc2ccc(C(F)(F)F)cc2Cl)ccc1[N+](=O)[O-]`, the call was inactive.
With `CCNc1nc(Cl)nc(NC(C)C)n1`, the outcome was inactive.
The same measure, in the same setting: in the case of `COc1nc(C)nc(NC(=O)NS(=O)(=O)c2ccccc2CCC(F)(F)F)n1` it was “inactive”; in that of `Cc1c(F)c(F)c(COC(=O)C2C(/C=C(\Cl)C(F)(F)F)C2(C)C)c(F)c1F` (stereo not given), “inactive”; in that of `CCOC(=O)CC(SP(=S)(OC)OC)C(=O)OCC` (stereo not given), “inactive”.
On to `COC(=O)N(OC)c1ccccc1COc1ccn(-c2ccc(Cl)cc2)n1`, for which the AC50 is 9.28 µM (active).
`OC(c1ccc(Cl)cc1)(c1cncnc1)c1ccccc1Cl` (stereo not given): the compound was called inactive.
For the compound `CCCCOC(=O)c1ccccc1C(=O)OCCCC`, the outcome was inactive.
